The source of these data is PubChem BioAssay (EPA / NIEHS).

The nature of test [1]: CCTE_Mundy_HCI_iCellGluta_NOG_NeuriteLength: CCTE's Neurite Outgrowth Assay in iCellGluta cells for Neurite Length, Mundy Lab (AID 2284318). Summed up:
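Automated high-content imaging of betaIII-tubulin (Alexa Fluor-488) and Hoechst-stained cells gave neurite length, normalized to the DMSO baseline.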

A short description of test [2]: IUF_NPC1_cytotoxicity_72hr: Cytotoxicity Assessment at 72 hours in the Leibniz Research Institute for Environmental Medicine (IUF) Neural Progenitor Cell Proliferation Assay (NPC1) (AID 2284332).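 Also: rising LDH signal means more cytotoxicity.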 In a few lines: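 Single human fetal cortex neural progenitor spheres (GW 16-19, 0.25-0.35 mm) in EGF/FGF proliferation medium were exposed to compound for 72 h at 37C without renewal. Medium LDH release was read as resorufin fluorescence and fitted as gain-of-signal.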

A short description of test [3]: CCTE_Mundy_HCI_iCellGluta_NOG_NeuronCount: CCTE's Neurite Outgrowth Assay in iCellGluta cells for Neuron Count, Mundy Lab (AID 2284340).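 Also: cells fixed about 48 h after compound addition.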 In a few lines:
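Neuron count read by automated high-content imaging of Hoechst 33342 and betaIII-tubulin/Alexa Fluor-488 labelling in human iPSC glutamatergic neurons. Activity fitted relative to DMSO.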

Test [4] in a line: CCTE_Mundy_HCI_iCellGluta_NOG_NeuriteCount: CCTE's Neurite Outgrowth Assay in iCellGluta cells for Neurite Count, Mundy Lab (AID 2284342).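 Also: chemical exposure about 48 hours starting 2 hours after plating.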
Test [5] in a line: CCTE_Deisenroth_5AR_NBTE_donor: CCTE's 5alpha-reductase NanoBRET Target Engagement Assay […], Deisenroth Lab (AID 2284319; active = hit-call score of the fitted dose curve at least 0.9, where 1 is the maximum; inactive = score below 0.9). The note with it: actives raise or lower the signal. In a few lines: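 Donor NanoLuc luminescence at 460-20 nm is the read-out, serving artifact detection. Transiently expressed SRD5A2-NanoLuc in HEK293T; 5 h total chemical exposure, testosterone tracer added for the final 2 h; fitting bidirectional relative to DMSO baseline.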
(In general: In BRET a luciferase serves as donor, and the signal depends on an acceptor being close.)

The nature of test [6]: CCTE_Deisenroth_5AR_NBTE_acceptor: CCTE's 5alpha-reductase NanoBRET Target Engagement Assay - Autofluorescence Screen, Deisenroth Lab (AID 2284321; active = hit-call score of the fitted dose curve at least 0.9, where 1 is the maximum; inactive = score below 0.9;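 also: compound fluorescence in the acceptor channel under 460 nm excitation flags autofluorescence artifacts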). The note with it: actives raise or lower the signal. In a few lines:
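Using three independent plate-reader runs, nominal 100 uM chemicals were checked for intrinsic fluorescence (ex 460 nm). DMSO defined the baseline for bidirectional fitting.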

A further test deals with SRD5A2 (gene 6716). Put plainly: CCTE_Deisenroth_5AR_NBTE_ratio: CCTE's 5alpha-reductase NanoBRET Target Engagement Assay - Ratio, Deisenroth Lab (AID 2284322; active = hit-call score of the fitted dose curve at least 0.9, where 1 is the maximum; inactive = score below 0.9). The note with it: actives raise or lower the signal. In a few lines: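 Reverse-transfect HEK293T with pNLF1-C-SRD5A2, express 20 h. Pre-incubate cells with chemical 3 h (8-point series, 10 nM - 29.9 uM, duplicate). Add testosterone tracer, 2 h more. Add substrate/inhibitor, read donor and acceptor emission.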

The next test deals with IYD (gene 389434). The experiment in a line: CCTE_GLTED_hIYD: CCTE's human Iodotyrosine Deiodinase (xIYD) Inhibition Assay, Great Lakes Toxicology and Ecology Division (GLTED) Lab (AID 2284317).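 Also: cell-free human IYD enzyme made in baculovirus insect cells; iodide freed from monoiodotyrosine measured by cerium arsenite color change at 420 nm.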 In a few lines:
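Human IYD expressed in a baculovirus-insect cell system was incubated 3 h with monoiodotyrosine and test chemical. Released iodide, separated on Dowex columns, was quantified by the Sandell-Kolthoff reaction at 420 nm; plates were normalized to MNT and DMSO/NaOH controls.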

Test [7] can be described thus: TAMU_PeakParms_SingleDonor1434_Asystole: Texas A&M University (TAMU) 1.5-hr Human Induced Pluripotent Stem Cell (iPSC)-derived Cardiomyocytes Calcium (Ca+2) Flux Assay for Cardiotoxicity: Asystole (quiescence of beating) (AID 2284328). Summed up:
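Average Ca2+-flux peak frequency (beats/s) was recorded in single-donor iPSC-derived cardiomyocytes after 90 min exposure (0.2–100 uM final, 0.5% DMSO). Asystole POD set as EC95 against DMSO, no preprocessing.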

A short description of test [8]: VALA_TUBIPS_Antagonist_TubuleLength: VALA Sciences human iPS-derived Endothelial Tubule Formation (TUBIPS) Antagonist Assay (AID 2284313). In a few lines:
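Cells grown 3 days with 10 ng/ml VEGF, then exposed to compounds in VEGF medium for another 3 days. After fixation, nuclear stain and CD31 immunofluorescence imaging gave mean total tubule length against 0.1% DMSO; suramin (100 uM) inhibition control.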

The nature of test [9]: VALA_MIGHUV2_WoundArea: VALA Sciences human Umbilical Vein Endothelial Cell Migration (MIGHUV) Assay, Area of Scratch Wound after Recovery (AID 2284316). Summed up:
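HUVEC seeded at 9000 cells/well, scratched after 24 h; test chemical added within 30 min, 6-point concentration response in triplicate (0.1% DMSO vehicle). After 24 h wound recovery, cells fixed and Hoechst-stained nuclei in wound area imaged; Cytochalasin D reference control.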

The nature of test [10]: VALA_TUBHUV_Antagonist_TubuleLength: VALA Sciences human Umbilical Vein Endothelial Tubule Formation (TUBHUV) Antagonism Assay (AID 2284325). In a few lines:
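HUVEC–HDF co-culture (1:3) pre-grown 3 days with 10 ng/ml VEGF, then 3 days with compound plus VEGF. Fixed, nuclear and CD31 stained; total tubule length by imaging versus 0.1% DMSO; suramin 100 uM positive control.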

Test [11] in a line: VALA_TUBIPS_Antagonist_CellCount: Viability Assessment in the VALA Sciences human iPS-derived Endothelial Tubule Formation (TUBIPS) Antagonism Assay (AID 2284335).
Test [12] can be described thus: VALA_TUBHUV_Agonist_TubuleLength: VALA Sciences human Umbilical Vein Endothelial Tubule Formation (TUBHUV) Agonism Assay (AID 2284337). In a few lines: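 HUVEC co-cultured with fibroblasts (1:3) 3 days in 10 ng/ml VEGF, then 3 days with compound plus VEGF; 0.1 % DMSO neutral control. Fixed, nuclear and CD31 stained; tubule length by fluorescence imaging.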
Test [13] is described as follows: VALA_TUBIPS_Agonist_CellCount: Viability Assessment in the VALA Sciences human iPS-derived Endothelial Tubule Formation (TUBIPS) Agonism Assay (AID 2284338).

Results filed as inconclusive are left out. Active and inactive are the calls of the source. The calls were made as follows, unless noted: active = hit-call score of the fitted dose curve at least 0.9, where 1 is the maximum; inconclusive = response in the unintended direction; inactive = score below 0.9.

With `CCOc1cc(Oc2ccc(C(F)(F)F)cc2Cl)ccc1[N+](=O)[O-]`, the AC50 was 73.7 µM (active) in test [1], 50 µM (active) in test [3] and 66.4 µM (active) in test [4]. Moreover, the call in test [2] was inactive.
With `N#CC(CCc1ccc(Cl)cc1)(Cn1cncn1)c1ccccc1` (stereo not given), the compound was classed as inactive (in test [5]; in [6]; with SRD5A2 (gene 6716)).
As to `CCCCOC(=O)c1ccccc1C(=O)OCCCC`, the compound was classed as inactive (in the test with IYD (gene 389434); in [1]; in [2]; in [3]; in test [4]).
Regarding `COP(N)(=O)SC` (stereo not given), the result in test [1], in [2], in [3] and in test [4] was inactive.
As to `C=CCC1=C(C)C(OC(=O)C2C(C=C(C)C)C2(C)C)CC1=O` (stereo not given), the compound was called inactive in test [3] and in test [4].
On to `Oc1ccccc1-c1ccccc1`, for which the compound was called inactive (in the test with IYD (gene 389434); in test [5]; in [6]; in test [7]). Also, the AC50 in the test on SRD5A2 (gene 6716) was 31.5 µM (active).
Take `CC(C)(C)c1ccc(CSc2cnn(C(C)(C)C)c(=O)c2Cl)cc1`: the compound was classed as inactive in test [8], in [10], in [2] and in test [11]. The AC50 in [9] is 7.5 µM (active); in [1], 0.15 µM (active); in test [12], 7.59 µM (active); in test [13], 50 µM (active); in test [3] it was 6.79 µM (active); in [4], 0.374 µM (active).
With `CCOC(=O)CC(SP(=S)(OC)OC)C(=O)OCC` (stereo not given), the AC50 in test [1] was 2.98 µM (active). Moreover, the outcome in [2], in test [3] and in [4] was inactive.
For the compound `CC1COC(Cn2cncn2)(c2ccc(Oc3ccc(Cl)cc3)cc2Cl)O1` (stereo not given), in the test with IYD (gene 389434), the compound was classed as inactive.
With `CN(C)C(=S)SSC(=S)N(C)C`, the AC50 in test [1] was 0.0483 µM (active); in test [2], 20.5 µM (active); in test [3], 0.0675 µM (active); in test [4], 0.0447 µM (active).
With `Cc1ccc(-c2c(Cl)nc(C#N)n2S(=O)(=O)N(C)C)cc1`, the half-maximal activity concentration (AC50) was 32.6 µM (active) in test [1], 50 µM (active) in test [3] and 50 µM (active) in test [4]. The compound was called inactive in test [2].
As to `C=CC1(C)OC(=O)N(c2cc(Cl)cc(Cl)c2)C1=O` (stereo not given), the AC50 in [1] is 19.4 µM (active). Moreover, the call in [2], in [3] and in test [4] was inactive.

The term AC50 denotes the concentration at which the activity in the assay is half-maximal.
